We go through 21 molecules from PubChem BioAssay AID1569 (National Center for Advancing Translational Sciences (NCATS), 2009).

Records with an inconclusive call do not appear. Calls of active or inactive are those of the source. The call rests on the fitted dose curve; in most records, active means well fitted inhibition curve with a large enough effect; inconclusive means small, poorly fitted or top-dose-only effect, or effect the other way, or another doubt; inactive means no such curve, though single readings can be large or run the other way.
Potency means the concentration at half of the fitted maximal effect.

The test in a line: Confirmation Concentration-Response Assay for lipid storage modulators. Further: nearly all actives have a fitted effect of over 80% in size.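 On activity change, negative = inhibition: -100% = full block of lipid deposition by 20 µM Triacsin C.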 Conditions: Drosophila S3 cells, lipid droplet BODIPY/CellTracker ratio, 18-24 h; series mostly up to 46.1 µM; activity change, negative = inhibition: at the top concentration. In a few lines: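 Cells at 5,000/well received compound as a titration plus oleic acid (added as 400 uM solution) and were incubated 18–24 h at 24 °C. BODIPY 493/503 lipid signal and CellTracker Red cell count were read by 488-nm laser-scanning cytometry. Activity was normalised to 20 uM Triacsin C.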
`CC1CCCN(C2=C(NS(=O)(=O)c3ccc(Br)cc3)C(=O)c3ccccc3C2=O)C1` (stereo unspecified): the Potency is 2.5 µM (active).
With `CCOc1ccc(CCNC(=O)COC(=O)CSc2ccccc2C)cc1OCC`, the “activity change, negative = inhibition” value is 22.7% (inactive).
As for `Cc1cc(Nc2ccccc2)nc(NCc2ccccc2)n1`, the Potency was 11.2 µM (active).
Same read-out and setting: to `CC1=C(C(=O)NC2CCCc3c2cnn3-c2cccc(C)c2C)OCCO1` (stereo unspecified) belongs 0.0137 µM (active); to `CCOC(=O)c1cc2c(ccn2-c2ccc(F)cc2)n1CC(=O)NC(C)(C)C`, 1.41 µM (active); to `CN(C1=C(N2CCOCC2)C(=O)c2ccccc2C1=O)c1ccccc1`, 6.28 µM (active).
Still for that read-out and setting: to `CCOC(=O)C1CCN(C(=O)C2(NC(=O)Nc3cccc(F)c3)CCCCC2)CC1` belongs 3.97 µM (active); to `OCCNc1c2ccccc2nc2c(F)c(F)c(F)c(F)c12`, 8.65 µM (active).
Regarding `COc1ccc(CCNC(=O)c2cc3sc(Cl)cc3n2C)cc1OC`, the “activity change, negative = inhibition” value was 0% (inactive).
On to `COCc1ccc(C(=O)NC(C)c2cnn(-c3ccccc3C)c2C)o1` (stereo unspecified), for which the Potency is 12.5 µM (active).
The same measure, in the same setting: as for `COc1ccc(CCNC(=O)CCCCCNc2nc(=S)[nH]c3ccccc23)cc1OC`, the figure is 2.5 µM (active).
In the case of `COc1ccc(NC(=O)NC2(C(=O)N3CCCC(C)C3)CCCCC2)cc1` (stereo unspecified), the “activity change, negative = inhibition” value is 19.7% (inactive).
`CNC(=O)c1sc2nc(-c3ccc(OC)cc3)cn2c1C`: the Potency was 15.8 µM (active).
Same read-out and setting: to `COc1ccccc1C(=O)O[C@H]1[C@H](Cc2ccccc2)NS(=O)(=O)[C@H]2C[C@@H]3C=C[C@]12O3` belongs 8.88 µM (active).
Same read-out and setting: to `O=C1C(Nc2ccccc2)=C/C(=N/S(=O)(=O)c2cccs2)c2ccccc21` belongs 7.91 µM (active); to `COc1ccc(OC)c(CCNC(=O)Cn2sc3nc(C)cc(C)c3c2=O)c1`, 4.99 µM (active); to `O=S(=O)(c1ccccc1C(F)(F)F)N1CCC(n2cnc3ccccc32)CC1`, 0.996 µM (active).
On the same count and under the same terms, as for `CCCOc1ccc(Cc2c(Cl)nc(SC)nc2NC)cc1`, the figure is 14.1 µM (active); as for `COc1ccc(-c2cnc(SCC(=O)Nc3nc(C(C)(C)C)cs3)n2Cc2ccco2)cc1`, 0.705 µM (active).
Take `COc1ccc(CCNC(=O)c2ccccc2-c2ccccc2C(=O)O)cc1OC`: the “activity change, negative = inhibition” value was 17.3% (inactive).
In the case of `COc1cccc2cc(-c3nnc(SCC(=O)Nc4nc(C)cs4)n3C)oc12`, the Potency is 1.99 µM (active).
